Screen size: about 5,500 compounds; about 2,000 (36%) were called active. Not shown: some 18% with an inconclusive outcome. No stated cut-off is given here; in the data, active means normalized growth mostly below about 0.91 (no sharp cut-off); inconclusive means no clear call, values can overlap the other calls; inactive means mostly above about 0.92. This is one part of the list.
Experiment: chemical genetic growth profiling, strain panel (AID 1159580);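 further: tested at 20 µM; growth read once vehicle control cultures reached saturation at 30 °C; 1 = growth at the plate median or of vehicle wells; lower values mean less growth of the strain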
Conditions: growth OD

Measured: normalized growth

C=C(C)c1cc2cc(C(C)=O)c(O)cc2o1
active: S. cerevisiae deletion strains, locus YKL068W, hits give low values 0.934 | S. cerevisiae deletion strains, locus YKL085W, strain MDH1 (second series), hits give low values 0.918 | S. cerevisiae deletion strains, locus YKL085W, strain MDH1, hits give low values 0.918 | S. cerevisiae deletion strains, locus YLR113W, strain HOG1, hits give low values 0.834 | S. cerevisiae deletion strains, locus YLR262C, strain YPT6 (second series), hits give low values 0.834 | S. cerevisiae deletion strains, locus YLR371W, strain rom2, hits give low values 0.776 | S. cerevisiae deletion strains, locus YML016C, strain PPZ1, hits give low values 0.906 | S. cerevisiae deletion strains, locus YML124C, strain tub3, hits give low values 0.906 | S. cerevisiae deletion strains, locus YMR078C, strain ctf18, hits give low values 0.909 | S. cerevisiae deletion strains, locus YNL071W, strain lat1, hits give low values 0.861 | S. cerevisiae deletion strains, locus YNL298W, strain CLA4, hits give low values 0.909 | S. cerevisiae deletion strains, locus YNL307C, strain MCK1, hits give low values 0.895 | S. cerevisiae deletion strains, locus YOL147C, strain pex11, hits give low values 0.923 | S. cerevisiae deletion strains, locus YOR184W, strain ser1, hits give low values 0.845 | S. cerevisiae deletion strains, locus YOR316C, strain cot1, hits give low values 0.913 | S. cerevisiae deletion strains, locus YPL078C, strain atp4, hits give low values 0.877 | S. cerevisiae deletion strains, locus YPR141C, strain kar3, hits give low values 0.906 | S. cerevisiae deletion strains, strain wtn01, hits give low values 0.89
inactive: S. cerevisiae deletion strains, locus YJL187C, strain SWE1, hits give low values 0.994 | S. cerevisiae deletion strains, locus YJR066W, strain TOR1, hits give low values 0.886 | S. cerevisiae deletion strains, locus YKL009W, strain mrt4, hits give low values 0.939 | S. cerevisiae deletion strains, locus YKL160W, strain elf1, hits give low values 0.92 | S. cerevisiae deletion strains, locus YKL190W, strain CNB1, hits give low values 0.954 | S. cerevisiae deletion strains, locus YKR001C, strain vps1, hits give low values 0.932 | S. cerevisiae deletion strains, locus YKR026C, strain gcn3, hits give low values 0.966 | S. cerevisiae deletion strains, locus YKR091W, strain srl3, hits give low values 0.979 | S. cerevisiae deletion strains, locus YLL001W, strain dnm1, hits give low values 0.916 | S. cerevisiae deletion strains, locus YLL026W, hits give low values 0.977 | S. cerevisiae deletion strains, locus YLL041C, strain sdh2, hits give low values 0.97 | S. cerevisiae deletion strains, locus YLR027C, strain aat2, hits give low values 0.964 | S. cerevisiae deletion strains, locus YLR039C, strain RIC1, hits give low values 0.831 | S. cerevisiae deletion strains, locus YLR058C, strain SHM2, hits give low values 0.948 | S. cerevisiae deletion strains, locus YLR102C, strain apc9, hits give low values 0.931 | S. cerevisiae deletion strains, locus YLR221C, strain rsa3, hits give low values 0.975 | S. cerevisiae deletion strains, locus YLR258W, strain gsy2, hits give low values 0.932 | S. cerevisiae deletion strains, locus YLR268W, strain sec22, hits give low values 0.945 | S. cerevisiae deletion strains, locus YLR320W, strain mms22, hits give low values 0.908 | S. cerevisiae deletion strains, locus YLR342W, strain FKS1 (second series), hits give low values 0.894 | S. cerevisiae deletion strains, locus YLR342W, strain FKS1, hits give low values 0.978 | S. cerevisiae deletion strains, locus YLR357W, strain rsc2, hits give low values 1.01 | S. cerevisiae deletion strains, locus YLR370C, strain arc18, hits give low values 0.971 | S. cerevisiae deletion strains, locus YLR384C, strain iki3, hits give low values 0.977 | S. cerevisiae deletion strains, locus YLR418C, strain cdc73, hits give low values 0.861 | S. cerevisiae deletion strains, locus YML032C, strain rad52, hits give low values 0.942 | S. cerevisiae deletion strains, locus YML120C, strain ndi1, hits give low values 0.932 | S. cerevisiae deletion strains, locus YMR058W, strain fet3, hits give low values 0.954 | S. cerevisiae deletion strains, locus YMR125W, strain sto1, hits give low values 0.982 | S. cerevisiae deletion strains, locus YMR129W, hits give low values 0.966 | S. cerevisiae deletion strains, locus YMR205C, strain PFK2, hits give low values 0.906 | S. cerevisiae deletion strains, locus YMR223W, strain ubp8, hits give low values 0.967 | S. cerevisiae deletion strains, locus YMR231W, strain pep5, hits give low values 0.997 | S. cerevisiae deletion strains, locus YMR307W, strain GAS1, hits give low values 0.904 | S. cerevisiae deletion strains, locus YNL067W, strain RPL9B, hits give low values 0.986 | S. cerevisiae deletion strains, locus YNL128W, strain TEP1, hits give low values 0.928 | S. cerevisiae deletion strains, locus YNL183C, strain NPR1, hits give low values 0.889 | S. cerevisiae deletion strains, locus YNL209W, strain ssb2, hits give low values 0.967 | S. cerevisiae deletion strains, locus YNL233W, strain BNI4, hits give low values 0.952 | S. cerevisiae deletion strains, locus YNL248C, strain rpa49, hits give low values 0.956 | S. cerevisiae deletion strains, locus YNL250W, strain rad50, hits give low values 0.932 | S. cerevisiae deletion strains, locus YNL271C, strain bni1, hits give low values 0.957 | S. cerevisiae deletion strains, locus YNL322C, strain KRE1 (second series), hits give low values 0.979 | S. cerevisiae deletion strains, locus YNR049C, strain mso1, hits give low values 0.976 | S. cerevisiae deletion strains, locus YNR052C, strain pop2, hits give low values 0.97 | S. cerevisiae deletion strains, locus YOL006C, strain TOP1, hits give low values 0.714 | S. cerevisiae deletion strains, locus YOL012C, strain htz1 0.842 | S. cerevisiae deletion strains, locus YOR001W, strain rrp6, hits give low values 0.982 | S. cerevisiae deletion strains, locus YOR061W, strain CKA2, hits give low values 0.933 | S. cerevisiae deletion strains, locus YOR069W, strain VPS5, hits give low values 0.968 | S. cerevisiae deletion strains, locus YOR070C, strain gyp1, hits give low values 0.979 | S. cerevisiae deletion strains, locus YOR080W, strain dia2, hits give low values 0.984 | S. cerevisiae deletion strains, locus YOR083W, strain WHI5, hits give low values 0.929 | S. cerevisiae deletion strains, locus YOR106W, strain vam3, hits give low values 0.965 | S. cerevisiae deletion strains, locus YOR136W, strain idh2, hits give low values 0.943 | S. cerevisiae deletion strains, locus YOR144C, strain elg1, hits give low values 0.936 | S. cerevisiae deletion strains, locus YOR231W, strain MKK1, hits give low values 0.93 | S. cerevisiae deletion strains, locus YOR265W, strain rbl2, hits give low values 0.96 | S. cerevisiae deletion strains, locus YOR270C, strain vph1, hits give low values 0.88 | S. cerevisiae deletion strains, locus YOR290C, strain snf2, hits give low values 0.893 | S. cerevisiae deletion strains, locus YPL051W, strain arl3, hits give low values 0.917 | S. cerevisiae deletion strains, locus YPL106C, strain sse1, hits give low values 0.895 | S. cerevisiae deletion strains, locus YPL240C, strain hsp82, hits give low values 0.961 | S. cerevisiae deletion strains, locus YPL256C, strain CLN2, hits give low values 0.897 | S. cerevisiae deletion strains, locus YPR119W, strain clb2, hits give low values 0.942 | S. cerevisiae deletion strains, locus YPR163C, strain tif3, hits give low values 0.976 | S. cerevisiae deletion strains, locus YPR167C, strain met16, hits give low values 0.927 | S. cerevisiae strains, strain wild type, hits give low values 0.929
